High-throughput results as filed in PubChem BioAssay.
Giardia kill: kills Giardia lamblia; Giardia lamblia trophozoite viability; activity change, % at 7.66 µM, hits read low; 340,000 tested, 0.15% active; in the data active means activity change below about -80%; inconclusive means between about -30% and that limit;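 further: parasites exposed to compound for two days anaerobically before the ATP read; on the % scale 0 is the no-effect control and ±100 the full control effect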
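Media and compound were dispensed first, then trophozoites at 100 cells/well; plates sat 48 hrs at 37 deg C without oxygen before ATP luminescence reagent was added and read after 15-30 min at room temperature.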
MCF10A rerep: DNA re-replication induction in MCF 10a cells | MCF 10A DNA re-replication, Hoechst nuclear intensity, 48 h | Potency, µM (titrated, usually from 46.1 µM), inactives show at the highest dose activity, positive = re-replication, hits mostly activators | 350,000 tested, 2.9% active; further: potency means the concentration at half of the fitted maximal effect; % of control where 0% means no effect; nearly all actives have a fitted effect of over 50% in size
uPA surface inh: inhibitors of cell surface uPA generation | cell surface uPA generation assay, qHTS | Potency, µM (titrated, usually from 38.3 µM), for inactives: at the highest dose activity change, negative = inhibition, hits mostly inhibitors | 330,000 tested, 0.31% active | AID 540303; active means well fitted inhibition curve with a large enough effect; inconclusive means small, poorly fitted or top-dose-only effect; inactive means no such curve, though single readings can be large or run the other way; tested in mouse RAW 264.7 cells; further: potency means the concentration at half of the fitted maximal effect; on the % scale 0 is the no-effect control and ±100 the full control effect; nearly all actives have a fitted effect of over 55% in size
SW480 rerep: inducers of DNA re-replication in SW480 colon cancer cells; 340,000 tested, 1.8% active; AID 624297; SW480 DNA re-replication, Hoechst DNA content imaging, 48 h; Potency, µM (highest dose often 46.1 µM), without a hit: top-dose re-replication activation, most hits filed as activators; further: potency means the concentration at half of the fitted maximal effect; % of control where 0% means no effect; nearly all actives have a fitted effect of over 55% in size
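Image-based read-out: total Hoechst fluorescence of nuclei (405 nm excitation, 500-530 nm emission), with hits raising the fraction of high-intensity nuclei. SW480 colon cells incubated 48 hr with compounds at 37 C.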
An asterisk follows results filed as active; ? = inconclusive; . = no result shown; [ ] = remark or other dose. Compounds with a hit are over-represented: about 4.3% of the library has one in this group of screens. Unless noted, the call rests on the fitted dose curve; in most records, active means well fitted activation curve with a large enough effect; inconclusive means small, poorly fitted or top-dose-only effect; inactive means no such curve, though single readings can be large or run the other way.

SMILES	Giardia kill	MCF10A rerep	uPA surface inh	SW480 rerep
Nc1c2c(nc3c1CCCC3)CCCC2 (tested in a mixture with another compound)	-15	5%	-3%	0%
COc1ccc(C(CCNCc2ccc(F)cc2)c2ccc(F)cc2)cc1 (stereo unspecified)	9	5.2µM*	-3%	.
CN(CC(=O)Nc1ccc(Cl)c(Cl)c1)C(=O)CNC(=O)C1CCCCC1	3	1%	?	?
O=C(O)c1cc(Cl)c(Cl)cc1C(=O)N1CCOCC1	17	-1%	10%	-6%
COc1ccc(CCn2c3c(c(=O)[nH]c2=S)CN(C)CN3)cc1OC	-5	.	.	.
CCNC(=S)N/N=C1\C(=O)c2cccc3cccc1c23	-20	21µM*	-2%	-3%
C/C(=N\NC(=O)c1cccc2ccccc12)c1cccnc1	13	0%	-2%	0%
CC(=O)Nc1ccc(/C=C/C(=O)c2ccc(-n3nncc3-c3ccccc3)cc2)cc1	-4	.	.	.
O=C(CCS(=O)(=O)Cc1ccccc1)Nc1nncs1	18	?	-7%	21µM*
COCCNC(=O)/C(C#N)=C/c1c(N2CCCCCC2)nc2c(C)cccn2c1=O	2	-2%	-13%	?
CCOC(=O)C(=CNc1nc(-c2ccccc2)c(C(=O)Nc2ccc(-c3ccccc3)cc2)s1)C(=O)OCC	-11	9.2µM*	1%	3.7µM*
CC(N=C1NS(=O)(=O)c2ccccc21)C(=O)OCC(=O)N(C)C1CCS(=O)(=O)C1 (stereo unspecified)	-12	3%	9%	6%
O=S(=O)([N-]c1nc2ccccc2nc1-n1cc[n+](Cc2ccccc2)c1)c1ccc(Cl)cc1	5	18µM*	-2%	18µM*
Cc1cccc(/C=N/Nc2ccc3ccccc3n2)c1	?	21µM*	8.9µM*	-2%
Cc1ccc2[nH]c(=O)c(CN(Cc3ccccc3)Cc3nnnn3Cc3ccco3)cc2c1	-14	.	.	.
C[C@H](C(=O)O)c1cccc(Oc2ccccc2)c1	.	3%[20.6 µM]	.	-2%[20.6 µM]
O=C(C[n+]1ccccc1)N1c2ccccc2Sc2ccccc21	12	-3%	9%	1%
C/C(=N\NC(=O)c1cc(C)nc2ccccc12)c1ccc([N+](=O)[O-])cc1	8	1%	-2%	-2%
O=C(Nc1ccccc1Cl)NC1(C(=O)NCC2CCCO2)CCCCC1 (stereo unspecified)	6	-4%	4%	1%
CC(=O)Nc1scc(C)c1-c1nc2ccccc2s1	-1	21µM*	-2%	191%
O=C(CCS(=O)(=O)c1ccccc1)Nc1ncc([N+](=O)[O-])s1	-81*	4.6µM*	-16%	7.3µM*
O=[N+]([O-])c1cc(Br)c(O)c(/C=N/Nc2nnnn2-c2cccc3ccccc23)c1	-11	4.1µM*	.	14%
CC(=O)c1sc2nc(C)c3c(c2c1N)CCCC3	-2	18µM*	6%	15µM*
O=C(OCc1ccccc1)N1CCc2ccccc21	11	8%	-4%	-2%
CC(=O)c1nn(-c2cccc(Br)c2)cc1C(=O)c1ccc(Cl)cc1	11	4.6µM*	1%	?
SMILES	Giardia kill	MCF10A rerep	uPA surface inh	SW480 rerep
COc1ccc(CN(C(=O)CSc2nnc(-c3ccc(F)cc3)o2)c2ccc(F)cc2)cc1	8	1%	3%	0%
OC[C@@H]1[C@@H](c2ccc(F)cc2)C(c2ccccc2)=NN1c1ccccc1	-2	?	2%	18µM*
N#Cc1nc(COc2ccccc2F)oc1NCCc1ccccc1	0	23µM*	-1%	5%
CC(C)C[C@H](NC(=O)c1nc[nH]c1C(=O)NCCCCCNC(=O)OC(C)(C)C)C(=O)OCc1ccccc1	9	?	22%	-1%
N#C/C(=C\c1ccccc1C(F)(F)F)C(=O)Nc1ccccc1	-5	4%	-5%	-5%
Cc1cc(C)c(C#N)c(SCC(=O)C2CC2)n1	20	?	-18%	21µM*
COc1ccc(-c2[nH]ncc2CN2CCC(C(=O)c3ccc(F)cc3)CC2)cc1	-21	?	-3%	2%
Cc1nc(N2CCCCC2)c2c(C)c(C(=O)Nc3ccccc3C(F)(F)F)sc2n1	5	?	-15%	3%
O=C(CCn1c(=O)oc2ccc(Cl)cc21)NCCCN1CCOCC1	-25	-2%	-3%	8%
N#C/C(=C(/O)c1cccs1)c1nc2ccccc2[nH]1	-27	18µM*	-5%	16µM*
Cc1nc(NC(=O)CSc2nc3cccnc3n2Cc2ccccc2)sc1C	1	23µM*	-6%	13%
CN1N/C(=C\c2ccccc2)N=C2C(=O)N(C)C(=O)N=C21	-105*	.	.	.
